This passage reports growth results from PubChem BioAssay (NCI).

This is part of a sample that, as a whole, favours compounds with a hit. Of some 83,000 tested, about 20% had one in any assay.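 Negative percent growth values reflect cell death: -40 means 40% of the cells present at the start died, and -100 means all died.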 A number with no mark means an inactive call. Calls of active or inactive are those of the source. The calls were made as follows: active = growth percent below 10; inactive = the rest.

Holding throughout (test): NCI-60 one-dose screen, 48 h (100 = growth as untreated, 0 = no growth, -100 = all killed)
Common to all, as to conditions: 10 µM unless noted

In experiment [1] the test system is SR leukemia.
Experiment [2] relates to RPMI-8226 leukemia.
Experiment [3] deals with OVCAR-8 ovarian.
Experiment [4] deals with OVCAR-5 ovarian.
Experiment [5] concerns OVCAR-4 ovarian.
Experiment [6] concerns SK-OV-3 ovarian.
Experiment [7] deals with IGROV1 ovarian.
Experiment [8] relates to OVCAR-3 ovarian.
Experiment [9] deals with HS 578T breast.
The subject of experiment [10] is NCI/ADR-RES ovarian.

With `COC(=O)c1cccc(NC2=C(Cl)C(=O)C(C)=C(C)C2=O)c1`, the growth in [1] is 30%; in [2], 58.3%; in [3], 99.4%; in [4], 101%; in [5], -36.7% (active); in experiment [6], 106%. Moreover, the growth in [7] was 56.2%; in [8] it was 94.2%; in experiment [9] it was 88.1%; in experiment [10] it was 98.2%.
For the molecule `O=C(CSc1cc[n+](CCCCO)c2ccccc12)n1ccc2ccccc21`, the growth in experiment [1] was 90.3%; in [2], 103%; in [3] it was 95.5%; in experiment [4], 102%; in experiment [5] it was 105%; in [6], 91%. Also, the growth was 20.2% in [7], 104% in experiment [8], 106% in [9] and 105% in [10].
For `Cn1c(SCC(=O)c2ccc(Br)cc2)nc2ccccc2c1=O`, the growth in experiment [1] is 89.6%; in [2], 77.7%; in experiment [3], 96.8%; in experiment [4] it was 106%; in experiment [5], 81.8%; in experiment [6], 98.9%. In addition, the growth in experiment [7] is 90.5%; in experiment [8], 102%; in [9] it was 102%; in experiment [10], 96.5%.
`CC(=O)Nc1nc(C)c(-c2csc(Nc3ccccc3)n2)s1`: the growth in experiment [1] is 8.83% (active); in experiment [2] it was 27.4%; in [3], 52.3%; in experiment [4] it was 41.9%; in experiment [5] it was 54.7%; in experiment [6], 15.3%. Moreover, the growth was -9.74% (active) in [7], 37.1% in experiment [8], -4.87% (active) in experiment [9] and 35.9% in experiment [10].
As to `CC1=C(C)C(=O)C(Nc2cccc(C(=O)OC(C)(C)C)c2)=CC1=O`, the growth was 81.8% in [1]; 75.8% in experiment [2]; 82.2% in experiment [3]; 98.3% in [4]; 34.9% in experiment [5]; 90.5% in experiment [6]. Also, the growth in experiment [7] was 72.9%; in experiment [8] it was 6.18% (active); in [9], 79.4%; in experiment [10], 76%.
As for `COc1ccc(NC(=O)CCCCCCNC(=O)C(O)(O)C(F)(F)F)cc1`, the growth is 15% in experiment [1]; 25.1% in [2]; 22.3% in experiment [3]; 31.3% in experiment [4]; 77.7% in [5]; 4.07% (active) in experiment [6]. For the same molecule, the growth in experiment [7] was 62.4%; in [8] it was 49.1%; in experiment [9], 56.9%; in [10], 49.8%.
As for `COc1ccc(Cn2cc(C#N)c(N)c2C(C)=O)cc1`, the growth is 122% in [1]; 105% in experiment [2]; 111% in experiment [3]; 106% in experiment [4]; 92.9% in experiment [5]; 105% in [6]. In addition, the growth in experiment [7] is 106%; in experiment [8], 108%; in experiment [9], 102%; in experiment [10], 104%.
Take `Cc1ccc2c(n1)C(=O)C(Cl)=C(Nc1ccc(C(=O)OC(C)(C)C)cc1)C2=O`: the growth is -11.5% [9.25 µM] (active) in [1]; -0.459% [9.25 µM] (active) in experiment [2]; 80.3% [9.25 µM] in experiment [3]; 127% [9.25 µM] in experiment [4]; 42.7% [9.25 µM] in experiment [5]; 101% [9.25 µM] in experiment [6]. The growth was 84.8% [9.25 µM] in experiment [7], 1.44% [9.25 µM] (active) in experiment [8], 101% [9.25 µM] in experiment [9] and 84.9% [9.25 µM] in experiment [10].
For `C#CCN(C)CCCOc1ccc(NC(=O)CCCCCCC(=O)NO)cc1Cl`, the growth in experiment [1] is 13.7%; in [2], 0.211% (active); in experiment [3], 17.7%; in experiment [4], 12.8%; in [5], 41.9%; in experiment [6], 18.2%. The growth in experiment [7] is 17%; in experiment [8], 27.8%; in experiment [9] it was 19.7%; in experiment [10], 65.4%.
For the molecule `CCOP(=O)(OCC)OC[C@]12CC[C@@H](C)[C@H](C)C1C1=CC[C@@H]3[C@@]4(C)CCCNC(C)(C)[C@@H]4CC[C@@]3(C)[C@]1(C)CC2` (stereo not given in full), the growth was -57.7% (active) in experiment [1]; -48.9% (active) in experiment [2]; 61.2% in [3]; 70% in [4]; 34.4% in experiment [5]; 72.7% in experiment [6]. The growth in experiment [7] is 0.926% (active); in [8], 38.4%; in [9], 47.8%; in experiment [10], 20.6%.
With `COc1cc(NC(=O)Nc2cccc(-c3cc(=O)c4c(OC)c(OC)c(OC)cc4o3)c2)cc(OC)c1OC`, the growth is 54.5% in experiment [1]; 31.4% in [2]; 38.4% in [3]; 79.5% in experiment [4]; 65.5% in experiment [5]; 111% in [6]. Further, the growth is 34.5% in experiment [7], 40.1% in experiment [8], 17.1% in experiment [9] and 82.4% in [10].
